Values without a mark were called inactive. Results filed as inconclusive are left out. Activity calls are given as the source filed them. Unless noted, calls follow the shape of the dose curve; as a rule, active = well fitted curve in either direction with a large enough effect (not every such curve was filed as active); inconclusive = small, poorly fitted or top-dose-only effect, or another doubt; inactive = flat fitted curve, though single readings scatter.
Legend:
[1] = molecular target: Lysosomal acid glucosylceramidase (Homo sapiens) (UniProt P04062); test: Glucocerebrosidase-p2 (AID 348; in the data active = potency below about 10 µM; also: potency is read from the fitted curve at half-maximal effect); settings: purified GBA, blue fluorogenic substrate, 40 min
In short: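 Compounds titrated from 0.6 nM upwards against 0.2 nM enzyme in pH 5.9 citric acid/KH2PO4, taurocholate, tween-20; blue fluorogenic substrate 80 uM, 40 min room temperature, stopped and read Ex 365/Em 440 for AC50.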

[2] = AP1 Signaling Pathway (AID 357); settings: ME-180 AP-1-bla reporter, EGF-induced, beta-lactamase ratio, 5 h; at 7.69 µM (top of the series) unless noted; also: % is scaled to controls: 0 for no effect and ±100 for the full control effect
In short: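 AP-1-bla ME-180 cells with beta-lactamase reporter under AP-1 response element, stimulated with EC50 EGF; compounds titrated, 5 hours at 37 degrees Celsius. CCF4 read at 460/530 nm ratio; positive and negative modulators judged by AC50.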

[3] = Stat Signaling Pathway (AID 446); settings: ME-180 SIE beta-lactamase reporter, IL-6 stimulated, 5 h; at 7.69 µM (top of the series) unless noted;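 also: ME-180 cervical cancer cells given 40 pM IL-6 alongside compound; SIE-controlled beta-lactamase reporter measured as 460/530 nm FRET emission ratio; % is scaled to controls: 0 for no effect and ±100 for the full control effect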
In short: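 Screening format detects activators and inhibitors alike: ME-180 SIE-bla cells stimulated at 40 pM IL-6 for 5 hrs with compound, then dual-emission beta-lactamase read at 405 nm excitation.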

[4] = molecular target: Glucocorticoid receptor (Homo sapiens) (UniProt P04150); test: GR-EFC Redistribution (AID 451; calls by dose curve; also: potency is read from the fitted curve at half-maximal effect); settings: CHO-K1 GR-EFC translocation, beta-gal luminescence, 2 h
In short: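 CHO-K1 cells stably expressing nuclear-localized β-gal enzyme acceptor and GR fused C-terminally to the enzyme donor fragment; ligand-driven nuclear translocation restores β-gal by complementation. Compounds titrated up to 46 uM final, 2 h at 37 °C; luminescence read.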

[5] = molecular target: Mitogen-activated protein kinase 10 (Mus musculus) (UniProt Q61831); test: JNK3 AlphaScreen Assay (AID 530); settings: JNK3 lysate, c-Jun phosphorylation; series mostly up to 57.1 µM;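 also: kinase came from lysate of stimulated human HepG2 cells; signal reports phosphorylation of biotinylated GST-cJun 1-79 at Ser73 with 10 µM ATP; % is scaled to controls: 0 for no effect and ±100 for the full control effect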
In short: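 Inhibitors reduce antibody binding to phosphorylated biotin-cJun, lowering AlphaScreen luminescence. Lysates from HepG2 cells pre-activated by IL-1beta plus TNF-alpha supplied JNK3; compounds were titrated.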

[6] = molecular target: 3',5'-cyclic-AMP phosphodiesterase 4B (Homo sapiens) (UniProt Q07343); test: qHTS Assay for Inhibitors of PDE-IV (AID 607; active = well fitted activation curve with a large enough effect in the main read-out, with a control signal flat, not every such curve was filed as active; also: % of control where 0% means no effect); settings: HEK293 ACTOne CNG channel cells, membrane potential fluorescence; series mostly up to 22.9 µM
In short: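 The readout is membrane depolarisation from a cAMP-sensing CNG channel, detected with a potential dye at ex 535/em 590. Cells were HEK293-derived (endogenous PDE-IV) at 1000 cells/well, titrated up to 22.9 uM final.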

[7] = Primary qHTS for small molecule stabilizers of the endoplasmic reticulum resident proteome: Secreted ER Calcium Modulated Protein (SERCaMP) assay (AID 1508630; active = well fitted curve in the direction sought with a large enough effect; an effect the other way counts as inactive or inconclusive; also: % is scaled to controls: 0 for no effect and ±100 for the full control effect); settings: SH-SY5Y GLuc-SERCaMP (Gaussia luciferase released on ER calcium loss) secretion, thapsigargin, luminescence; series mostly up to 38.4 µM
In short: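 GLuc-SERCaMP-expressing SH-SY5Y cells, pretreated 16 h with compound, are challenged with thapsigargin to empty ER calcium stores; after 4 h, coelenterazine is added directly to the medium and luminescence is imaged.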

[8] = NFAT Signaling Pathway (AID 444); settings: Jurkat NFAT-bla M1, carbachol, beta-lactamase ratio, 5 h; at 7.69 µM (top of the series) unless noted
In short: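 Jurkat cells carrying an NFAT-driven β-lactamase reporter and co-transfected muscarinic M1 receptor were treated with compound plus carbachol (1 uM final, an EC50 level) for 5 h at 37 °C. CCF4 loading followed for 1 h at RT; 460/530 nm ratio gave %activity.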

[9] = molecular target: Glucocorticoid receptor (Homo sapiens) (UniProt P04150); test: GR-GFP Redistribution (AID 450;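 active = compounds whose dose series gives a full or clear partial fitted curve of increased nuclear translocation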; also: potency is read from the fitted curve at half-maximal effect); settings: U2OS GR-GFP nuclear translocation, laser cytometry, 2 h
[10] = molecular target: Cytochrome P450 3A4 (Homo sapiens) (UniProt P08684); test: qHTS Assay for Inhibitors and Substrates of Cytochrome P450 3A4 (AID 884; active = well fitted curve in the direction sought with a large enough effect; an effect the other way counts as inactive or inconclusive; also: % is scaled to controls: 0 for no effect and ±100 for the full control effect; nearly all actives have a fitted effect of over 50% in size); settings: recombinant CYP3A4, Luciferin-PPXE luminescence; series mostly up to 57.1 µM
In short: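 20 nM human CYP3A4 with 25 uM Luciferin-PPXE (at KM) in 200 mM KPO4, preincubated 10 min with compound; NADPH regeneration started a 60 min RT reaction. Luciferin detected by luminescence, normalized to 57 uM ketoconazole as full inhibition.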

[11] = molecular target: Cytochrome P450 3A4 (Homo sapiens) (UniProt P08684); test: qHTS Assay for Activators of Cytochrome P450 3A4 (AID 885; active = well fitted curve in the direction sought with a large enough effect; an effect the other way counts as inactive or inconclusive; also: nearly all actives have a fitted effect of over 65% in size); settings: recombinant CYP3A4, Luciferin-PPXE luminescence, 60 min; series mostly up to 57.1 µM
In short: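 Steps: enzyme/substrate mix dispensed; compound added, 10 min RT; NADPH regeneration solution added, 60 min RT; luciferin detection buffer stops reaction; 20 min later luminescence measured.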

[12] = Confirmation and Secondary Assay for Modulators of Hemoglobin Beta Chain Splicing at IVS2 654 locus (AID 910; active = well fitted curve in the direction sought with a large enough effect; an effect the other way counts as inactive or inconclusive; also: % of control where 0% means no effect); settings: HeLa EGFP-654 splicing reporter, GFP fluorescence, 48 h; series mostly up to 38.3 µM
In short: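 HeLa cells stably carrying EGFP interrupted by mutant beta-globin IVS2-654 intron (CMV-driven) were treated with compound for 2 days at 37C; corrected splicing was scored as total peak GFP intensity per well (488 nm excitation, 500-520 nm emission).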

[13] = Confirmation and Secondary Assay for Modulators of Hemoglobin Beta Chain Splicing at IVS2 705 locus (AID 930; active = well fitted curve in the direction sought with a large enough effect; an effect the other way counts as inactive or inconclusive;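 also: HeLa cells stably expressing the EGFP-705 splicing reporter; GFP fluorescence per well restored by corrected splicing of the IVS2-705 intron in EGFP; % of control where 0% means no effect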); settings: HeLa EGFP-705 splicing reporter, GFP fluorescence, 48 h; series mostly up to 38.3 µM
In short: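 HeLa cells stably carrying EGFP interrupted by mutant beta-globin intron 2 (IVS2-705) treated 2 days at 37C with compound; 500 nM antisense PNA as control. Correct splicing read as total peak GFP intensity per well by laser-scanning cytometry.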

[14] = qHTS Assay for Identification of Small Molecule Agonists for Hypoxia Response Element Signaling Pathway (AID 914; active = well fitted activation curve with a large enough effect in the signal ratio, with a control signal flat, not every such curve was filed as active; the % refers to the signal ratio; also: % of control where 0% means no effect); settings: ME-180 (cervical carcinoma) HRE-bla reporter, beta-lactamase ratio, CoCl2, 17 h; activation: stronger effect = higher value
In short: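 HRE-bla ME-180 cells with beta-lactamase reporter under hypoxia response element, compounds with EC50 CoCl2 for 17 hours at 37 C. CCF4 substrate, 460nm/530nm emission ratio gave %Activity; AC50 from titration series.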

[15] = molecular target: Ubiquitin carboxyl-terminal hydrolase 1 (Homo sapiens) (UniProt O94782); test: Inhibitors of USP1/UAF1: Pilot qHTS (AID 504865; active = well fitted curve in the direction sought with a large enough effect; an effect the other way counts as inactive or inconclusive; also: potency is read from the fitted curve at half-maximal effect; nearly all actives have a fitted effect of over 35% in size); settings: purified USP1/UAF1, Ub-rhodamine cleavage fluorescence; series mostly up to 54.9 µM
In short: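 Deubiquitinase activity followed as kinetic rhodamine fluorescence release from 150 nM Ub-Rho. 1 nM USP1/UAF1 with compound, after 15 min room-temperature preincubation, in HEPES pH 7.8 buffer containing TCEP, EDTA, BSA and Tween-20.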

Chain of Glucocorticoid receptor (Homo sapiens) (P04150 whole entry, looked up, the tested form may be a part): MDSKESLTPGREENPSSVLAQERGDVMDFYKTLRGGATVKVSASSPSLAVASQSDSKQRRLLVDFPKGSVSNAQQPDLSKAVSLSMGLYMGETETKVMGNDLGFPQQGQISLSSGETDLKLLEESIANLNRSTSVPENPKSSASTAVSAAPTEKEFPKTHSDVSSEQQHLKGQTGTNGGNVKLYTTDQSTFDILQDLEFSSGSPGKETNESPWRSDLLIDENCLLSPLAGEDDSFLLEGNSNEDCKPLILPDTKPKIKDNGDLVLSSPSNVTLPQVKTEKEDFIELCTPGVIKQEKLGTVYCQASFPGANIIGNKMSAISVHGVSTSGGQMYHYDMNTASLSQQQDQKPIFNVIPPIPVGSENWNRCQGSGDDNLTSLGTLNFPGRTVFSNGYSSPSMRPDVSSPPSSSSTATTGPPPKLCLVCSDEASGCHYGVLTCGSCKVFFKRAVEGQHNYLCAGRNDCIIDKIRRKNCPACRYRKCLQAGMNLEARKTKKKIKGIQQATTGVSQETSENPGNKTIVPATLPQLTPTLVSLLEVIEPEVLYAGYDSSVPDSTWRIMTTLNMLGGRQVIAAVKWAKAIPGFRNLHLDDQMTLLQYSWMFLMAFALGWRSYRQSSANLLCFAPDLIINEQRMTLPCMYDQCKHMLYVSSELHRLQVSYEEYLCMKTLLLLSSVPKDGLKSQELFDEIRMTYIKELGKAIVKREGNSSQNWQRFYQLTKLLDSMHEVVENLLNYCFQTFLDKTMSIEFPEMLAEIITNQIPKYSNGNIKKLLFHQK
Chain of 3',5'-cyclic-AMP phosphodiesterase 4B (Homo sapiens) (Q07343 whole entry, looked up): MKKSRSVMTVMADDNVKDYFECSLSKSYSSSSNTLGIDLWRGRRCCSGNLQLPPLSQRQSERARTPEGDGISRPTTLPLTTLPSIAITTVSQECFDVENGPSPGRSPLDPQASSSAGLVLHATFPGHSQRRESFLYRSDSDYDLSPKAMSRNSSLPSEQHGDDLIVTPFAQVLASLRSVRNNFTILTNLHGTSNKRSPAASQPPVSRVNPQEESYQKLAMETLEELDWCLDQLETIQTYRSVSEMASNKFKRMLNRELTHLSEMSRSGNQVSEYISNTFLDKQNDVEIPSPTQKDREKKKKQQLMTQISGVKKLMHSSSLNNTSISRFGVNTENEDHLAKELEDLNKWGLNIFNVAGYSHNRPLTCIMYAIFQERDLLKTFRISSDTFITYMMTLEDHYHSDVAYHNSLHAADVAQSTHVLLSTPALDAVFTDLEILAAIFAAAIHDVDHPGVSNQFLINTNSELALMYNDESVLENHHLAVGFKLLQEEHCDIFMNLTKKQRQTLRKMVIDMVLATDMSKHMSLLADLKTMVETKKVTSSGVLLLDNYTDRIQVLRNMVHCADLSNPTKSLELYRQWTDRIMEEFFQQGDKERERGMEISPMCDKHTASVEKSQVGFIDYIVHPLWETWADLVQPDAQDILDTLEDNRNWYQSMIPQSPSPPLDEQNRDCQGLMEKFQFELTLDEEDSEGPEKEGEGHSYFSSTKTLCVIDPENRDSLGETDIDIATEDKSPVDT
Chain of Lysosomal acid glucosylceramidase (Homo sapiens) (P04062 whole entry, looked up): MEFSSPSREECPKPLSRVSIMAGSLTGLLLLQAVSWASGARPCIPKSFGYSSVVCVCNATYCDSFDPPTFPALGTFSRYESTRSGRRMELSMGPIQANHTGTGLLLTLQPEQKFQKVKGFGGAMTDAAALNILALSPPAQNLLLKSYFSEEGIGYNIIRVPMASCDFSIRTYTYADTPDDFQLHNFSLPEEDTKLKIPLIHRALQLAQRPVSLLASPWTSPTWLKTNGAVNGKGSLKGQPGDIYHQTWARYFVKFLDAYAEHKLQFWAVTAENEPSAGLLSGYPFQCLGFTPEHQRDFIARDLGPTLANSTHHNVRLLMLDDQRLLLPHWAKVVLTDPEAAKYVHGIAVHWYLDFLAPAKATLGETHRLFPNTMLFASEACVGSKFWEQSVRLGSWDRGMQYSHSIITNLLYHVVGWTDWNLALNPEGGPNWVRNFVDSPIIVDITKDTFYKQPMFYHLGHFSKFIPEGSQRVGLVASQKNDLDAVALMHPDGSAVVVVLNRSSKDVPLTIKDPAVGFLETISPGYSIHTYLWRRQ
Chain of Cytochrome P450 3A4 (Homo sapiens) (P08684 whole entry, looked up): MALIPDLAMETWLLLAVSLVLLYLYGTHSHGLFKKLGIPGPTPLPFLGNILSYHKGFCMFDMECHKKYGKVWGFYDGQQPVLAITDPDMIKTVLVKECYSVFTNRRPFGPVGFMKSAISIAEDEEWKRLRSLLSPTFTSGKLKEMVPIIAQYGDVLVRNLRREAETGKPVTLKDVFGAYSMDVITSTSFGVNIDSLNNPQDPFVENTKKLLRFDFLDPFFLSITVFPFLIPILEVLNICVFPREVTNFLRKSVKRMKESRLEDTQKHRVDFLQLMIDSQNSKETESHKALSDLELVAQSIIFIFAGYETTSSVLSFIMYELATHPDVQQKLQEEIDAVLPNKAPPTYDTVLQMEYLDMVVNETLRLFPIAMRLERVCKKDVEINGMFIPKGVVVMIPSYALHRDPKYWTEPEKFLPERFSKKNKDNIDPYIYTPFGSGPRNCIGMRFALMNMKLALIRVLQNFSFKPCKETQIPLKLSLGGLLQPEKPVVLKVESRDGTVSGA
Chain of Ubiquitin carboxyl-terminal hydrolase 1 (Homo sapiens) (O94782 whole entry, looked up): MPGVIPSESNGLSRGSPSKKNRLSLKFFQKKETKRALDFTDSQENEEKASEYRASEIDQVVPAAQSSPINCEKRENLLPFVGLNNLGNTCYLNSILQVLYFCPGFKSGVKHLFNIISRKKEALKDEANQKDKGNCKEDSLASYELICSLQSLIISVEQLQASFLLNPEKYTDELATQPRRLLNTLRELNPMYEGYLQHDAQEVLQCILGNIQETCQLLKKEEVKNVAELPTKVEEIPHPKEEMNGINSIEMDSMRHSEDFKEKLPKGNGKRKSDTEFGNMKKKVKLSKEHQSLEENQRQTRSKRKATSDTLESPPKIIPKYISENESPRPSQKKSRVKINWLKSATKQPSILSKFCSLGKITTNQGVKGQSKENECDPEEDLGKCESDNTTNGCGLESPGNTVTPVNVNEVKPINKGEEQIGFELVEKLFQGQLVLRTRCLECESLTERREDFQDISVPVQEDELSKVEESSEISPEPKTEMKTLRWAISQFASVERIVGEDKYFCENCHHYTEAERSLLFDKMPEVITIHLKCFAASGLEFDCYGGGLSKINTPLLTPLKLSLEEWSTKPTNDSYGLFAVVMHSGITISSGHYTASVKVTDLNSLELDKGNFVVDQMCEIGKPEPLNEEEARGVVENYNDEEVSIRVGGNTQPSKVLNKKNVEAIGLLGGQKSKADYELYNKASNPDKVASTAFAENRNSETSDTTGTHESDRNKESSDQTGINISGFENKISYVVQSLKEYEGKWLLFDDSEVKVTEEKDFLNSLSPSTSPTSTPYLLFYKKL

Compound: O=C(c1cnccn1)N1CCC2(CC1)CN(Cc1ccccc1)C2
- Potency [1]: > 11.4 µM
- activity change, negative = inhibition [2]: -15.8%
- activity, negative = inhibition [3]: 2.48%
- Potency [4]: > 46 µM
- Potency [5]: inactive
- Potency [6]: inactive
- outcome [7]: inactive

Compound: COCCn1c(=O)c(-c2ccc(OC)cc2)nc2cnc(Nc3ccccc3)nc21
- Potency [1]: > 11.4 µM
- activity change, negative = inhibition [2]: 6.46%
- activity change, negative = inhibition [8]: -9.78%
- Potency [9]: > 9.22 µM
- Potency [4]: > 46 µM
- Potency [5]: inactive
- Potency [6]: inactive
- outcome [7]: inactive

Compound: N#CCCn1c(=O)c(-c2cccs2)nc2cnc(Oc3ccccc3)nc21
- Potency [1]: > 11.4 µM
- activity change, negative = inhibition [2]: 9.42%
- activity change, negative = inhibition [8]: 15.6%
- Potency [9]: > 9.22 µM
- Potency [4]: > 46 µM
- Potency [5]: inactive
- Potency [6]: inactive
- outcome [7]: inactive

Compound: Cn1cccc1C(=O)N1CCC2(CCCN(Cc3nccs3)C2)CC1
- Potency [1]: > 11.4 µM
- activity change, negative = inhibition [2]: -3.56%
- activity, negative = inhibition [3]: -8.95%
- Potency [4]: > 46 µM
- Potency [5]: inactive
- Potency [6]: inactive
- outcome [7]: inactive

Compound: CCNc1ncc2nc(-c3cccs3)c(=O)n(-c3ccc(OC)cc3)c2n1
- Potency [1]: > 11.4 µM
- activity change, negative = inhibition [2]: -0.164%
- activity change, negative = inhibition [8]: -15.9%
- Potency [9]: > 9.22 µM
- Potency [4]: > 46 µM
- outcome [7]: inactive

Compound: O=c1c(CCc2ccccc2)nc2cnc(Nc3ccccc3)nc2n1Cc1cccs1
- Potency [1]: > 11.4 µM
- activity change, negative = inhibition [2]: -26.7%
- activity, negative = inhibition [3]: -23.5%
- Potency [9]: > 9.22 µM
- Potency [4]: > 46 µM
- Potency [5]: inactive
- Potency [6]: inactive
- outcome [7]: inactive

Compound: Cn1cccc1C(=O)N1CCC2(CCCN(C(=O)Nc3cccc(C#N)c3)C2)CC1
- Potency [1]: > 11.4 µM
- activity change, negative = inhibition [2]: -6.91%
- activity, negative = inhibition [3]: -16.1%
- Potency [4]: > 46 µM
- Potency [5]: inactive
- Potency [6]: inactive
- outcome [7]: inactive

Compound: N#Cc1cccc(NC(=O)N2CC3(CCN(C(=O)c4cnccn4)CC3)C2)c1
- Potency [1]: > 11.4 µM
- activity change, negative = inhibition [2]: -10.3%
- activity change, negative = inhibition [8]: 14.6%
- Potency [4]: > 46 µM
- Potency [5]: inactive
- Potency [6]: inactive
- Potency [10]: inactive
- outcome [7]: inactive

Compound: c1cncc(-c2nc(NCCN3CCOCC3)c3ccccc3n2)c1
- Potency [1]: > 11.4 µM
- activity change, negative = inhibition [2]: -8.53%
- activity change, negative = inhibition [8]: 7.81%
- Potency [9]: > 46 µM
- Potency [5]: inactive
- Potency [6]: inactive
- Potency [11]: inactive
- Potency [12]: inactive
- outcome [13]: inactive
- outcome [7]: inactive

Compound: O=C(c1cc(C(F)(F)F)cc(C(F)(F)F)c1)N1CCC2(CCCN(c3ccccn3)C2)CC1
- Potency [1]: > 11.4 µM
- activity change, negative = inhibition [2]: 10.7%
- activity, negative = inhibition [3]: -14.7%
- Potency [4]: > 46 µM
- Potency [5]: inactive
- Potency [6]: inactive
- activation [14]: 2.81%
- outcome [7]: inactive

Compound: Cc1cccc(CNc2cc(-c3ccccc3C)ncn2)c1
- Potency [1]: > 11.4 µM
- activity change, negative = inhibition [2]: 13.4%
- activity, negative = inhibition [3]: -8.32%
- Potency [9]: > 46 µM
- Potency [4]: > 46 µM
- Potency [5]: inactive
- activation [14]: 16.7%
- outcome [13]: inactive
- Potency [15]: 44.7 µM (active)
- outcome [7]: inactive

Compound: CS(=O)(=O)N1CCC2(CCN(Cc3ccc(C#N)cc3)CC2)CC1
- Potency [1]: > 11.4 µM
- activity change, negative = inhibition [2]: 3.08%
- activity, negative = inhibition [3]: 3.96%
- Potency [5]: inactive
- Potency [6]: inactive
- outcome [7]: inactive

Compound: O=C(c1ccco1)N1CCC2(CCCN(c3cccc(-c4ccccc4)c3)C2)CC1
- Potency [1]: > 11.4 µM
- activity change, negative = inhibition [2]: 12.9%
- activity, negative = inhibition [3]: -5.55%
- Potency [4]: > 46 µM
- Potency [5]: inactive
- outcome [7]: inactive

Compound: COCCn1c(=O)c(-c2cccs2)nc2cnc(OCc3ccccc3)nc21
- Potency [1]: > 11.4 µM
- activity change, negative = inhibition [2]: 2.42%
- activity change, negative = inhibition [8]: 4.34%
- Potency [9]: > 9.22 µM
- Potency [4]: > 46 µM
- Potency [5]: inactive
- Potency [11]: inactive
- outcome [7]: inactive

Source: PubChem BioAssay (NCATS)
